Compound activity (PubChem)
TDP1 cell CPT – qHTS for Inhibitors of human tyrosyl-DNA phosphodiesterase 1 (TDP1): qHTS in cells in presence of CPT. chicken DT40 Tdp1-/-;hTDP1 cells + 20 nM CPT, ATP luminescence, 48 h. Potency, µM (highest dose often 46.2 µM), without a hit: at the top dose activity change, negative = growth inhibition, actives largely listed as inhibitors. hit rate 12% among 420,000. AID 686979, 2013; further: potency means the concentration at half of the fitted maximal effect; nearly all actives have a fitted effect of over 55% in size
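Cell growth measured by CellTiter-Glo luminescence after a minimum 48 h, 37 C compound exposure with 20 nM CPT in Tdp1-knockout DT40 cells stably expressing hTDP1, seeded 400/well; qHTS titration format.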
TDP1 cell noCPT – qHTS for Inhibitors of human tyrosyl-DNA phosphodiesterase 1 (TDP1): qHTS in cells in absence of CPT; DT40 Tdp1-/- hTDP1 cells, no CPT, ATP luminescence, 48 h; Potency, µM (top dose mostly 46.2 µM), for the others: top-dose activity change, negative = growth inhibition, usual class: inhibitors; hit rate 15% among 420,000; further: potency means the concentration at half of the fitted maximal effect; nearly all actives have a fitted effect of over 55% in size
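Camptothecin absent (DMSO only). Human TDP1-complemented DT40 knockout cells, 400 cells/well, 37 °C for minimum 48 hr; ATP measured via CellTiter-Glo, 30 min dark incubation, luminescence.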
HT1080 IDH1KD tx – qHTS for induction of synthetic lethality in tumor cells producing 2HG: qHTS for the HT-1080-IDH1KD cell line | HT-1080 IDH1 knockdown viability, ATP luminescence, 48 h | hit rate 2% among 360,000 | Potency, µM (series often up to 46.1 µM), without a hit: at the top dose activity, negative = toxicity, actives largely listed as cytotoxic;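 further: potency means the concentration at half of the fitted maximal effect; 0% = DMSO wells and -100% = cell-free medium wells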
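Viability of IDH1-knockdown HT-1080 fibrosarcoma cells was assessed by CellTiter-Glo after 48 h at 37 °C with titrated compound; concentration-effect curves were classified by fit quality and response size.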
IL1B secr inh – qHTS for Inhibitors of Inflammasome Signaling: IL-1-beta AlphaLISA Primary Screen; THP-1 LPS/ATP IL-1B secretion, AlphaLISA, 16 h; hits give low values; activity change, % at 57.5 µM; hit rate 4.7% among 360,000; in the data active means activity change below about -50%; inconclusive means mostly about -30% to -49%
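Secreted IL-1B measured by AlphaLISA bead assay after 16 h compound exposure of THP-1 cells; compounds (final up to 57.5 uM) added 1 h before LPS (250 ng/mL) and ATP (1.25 mM) stimulation; lower signal means less secretion.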
ELG1 DNA repair – qHTS screen for small molecules that inhibit ELG1-dependent DNA repair in human embryonic kidney (HEK293T) cells expressing luciferase-tagged ELG1. HEK293T ELG1-luciferase reporter, luminescence, 16 h; DNA damage induced by 5-fluorouridine. Potency, µM (series often up to 46.1 µM), for the others: at the top dose activity change, negative = inhibition, most hits filed as inhibitors. hit rate 2.3% among 330,000; further: potency means the concentration at half of the fitted maximal effect; nearly all actives have a fitted effect of over 55% in size
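Cells (2,000 per well) received 5-fluorouridine plus test compound or DMSO and were incubated 16 hr at 37 °C, 5% CO2. Luciferase activity was read by luminescence 30 min after ONE-Glo addition; signal suppression marked inhibition of damage-induced ELG1 function.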
HT1080NT lethal – qHTS for induction of synthetic lethality in tumor cells producing 2HG: qHTS for the HT-1080-NT fibrosarcoma cell line. AID 686970, 2013. Potency, µM (series often up to 46.1 µM), for the others: at the highest dose activity, negative = less viability, usual class: cytotoxic. HT-1080-NT fibrosarcoma viability, CellTiter-Glo ATP luminescence, 48 h. hit rate 1.6% among 360,000;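 further: NT is the 2HG producing partner of a matched IDH1 knockdown line; potency means the concentration at half of the fitted maximal effect; 0% = DMSO-treated cells and -100% = media-only wells without cells; nearly all actives have a fitted effect of over 55% in size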
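Luminescent CellTiter-Glo readout after 48 hours of compound exposure at 37 degrees C defined viability of HT-1080-NT cells. Activity was normalized to DMSO wells and cell-free media wells; concentration-response curves were fitted and assigned curve classes.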
* marks the source's active call; other numbers are inactive results; ? = inconclusive; nt = no result shown. Only some compounds are listed: those with a hit (about 19% of all), similar ones and a draw of the others. Unless noted, the call rests on the fitted dose curve; in most records, active means well fitted curve in the direction sought with a large enough effect; inconclusive means small, poorly fitted or top-dose-only effect, or another doubt; inactive means no such curve, though single readings can be large; an effect the other way counts as inactive or inconclusive. Unless noted, on the % scale 0 is the no-effect control and ±100 the full control effect.

SMILES	TDP1 cell CPT	TDP1 cell noCPT	HT1080 IDH1KD tx	IL1B secr inh	ELG1 DNA repair	HT1080NT lethal
Cc1cccc(CS(=O)(=O)Cc2ccc(C(=O)NCc3ccccc3)o2)c1	?	?	-2%	-1	?	4%
CS/C(=N/S(=O)(=O)c1ccc(C)cc1)c1ccccc1	17%	-3%	-9%	-55*	-4%	0%
Cc1ccc2c(n1)sc1c(=O)n(-c3cccc(C(F)(F)F)c3)nnc12	-17%	?	nt	nt	nt	nt
Cc1cc(C)n(CC(=O)NNC(=O)C2CC(=O)N(Cc3ccccc3Cl)C2)n1 (stereo unspecified)	4%	?	18%	1	-2%	23%
O=C(N/N=C\c1ccc(CNS(=O)(=O)c2ccccc2)o1)C(=O)Nc1ccc(F)cc1	?	?	-17%	32	7%	1%
CN(CCC#N)C(=S)NC(=O)c1ccc(S(=O)(=O)N2CCOCC2)cc1	7%	5%	9%	-12	7%	9%
O=c1cc(-c2ccc([N+](=O)[O-])cc2)c2cc3c(cc2[nH]1)OCCO3	?	10µM*	-29%	?	-16%	22%
Cc1cc(C)n(-c2nc3ccccc3nc2Nc2ccc(Cl)c(Cl)c2)n1	-5%	-15%	nt	nt	nt	nt
C=CCOC(=O)N1CCC2CC1c1c(-c3ccc(C(F)(F)F)cc3)cccc12 (stereo unspecified)	23µM*	?	?	40	nt	?
CCCC(=O)OC1=CN(Cc2ccccc2)S(=O)(=O)c2ccccc21	3%	-22%	nt	nt	nt	nt
CN(CC(=O)Nc1ccccc1Cl)C(=O)COC(=O)C1=COCCO1	3%	-7%	-2%	8	?	-4%
CN(C)CCNC(=O)C1Cc2c(-c3ccccc3Oc3ccccc3)ccnc2O1 (stereo unspecified)	29µM*	18µM*	23µM*	-22	nt	?
CCCCCCn1c(=O)c(-c2ccccc2)c(O)c2ccccc21	13%	-22%	-6%	10	0%	-13%
O=[N+]([O-])c1ccc(OC/C=C2\Oc3ccc([N+](=O)[O-])cc3C2N2CCOCC2)cc1 (stereo unspecified)	?	23µM*	-28%	-59*	?	?
COc1ccc(Br)c(Cn2c(C)c(C(=O)NCc3ccc4c(c3)OCCO4)sc2=O)c1	?	-20%	2%	-21	nt	2%
COc1ccc(C2c3[nH]c4ccccc4c3CCN2Cc2cccn2-c2ncccn2)cc1C (stereo unspecified)	15µM*	16µM*	23µM*	-27	21µM*	26µM*
Cn1cccc1C(=O)C(=O)Nc1cc(Cl)cc(Cl)c1	16µM*	15µM*	?	1	?	?
CN(C(=O)CSc1nnc(C2CC2)n1-c1ccccc1)C1CCS(=O)(=O)C1 (stereo unspecified)	0%	34%	11%	-10	11%	11%
CCCCCCN1C[C@H](n2cc(C3CC3)nn2)[C@@H](O)C[C@@H]1c1ccccc1	21µM*	9.2µM*	?	7	nt	?
CCN(C[C@H]1N[C@@](CC)(C(=O)OC)[C@H]2C(=O)N(Cc3ccccc3)C(=O)[C@@H]12)C(=O)C1CCCCC1	-19%	?	5%	-22	?	6%
O=C(c1ccc(NC(=S)NCc2ccc(Cl)cc2)cc1)N1CCCCC1	?	23µM*	2%	7	?	4%
